Data reported in the supplement of paper PMC10515830.
Structures can show the parent of a compound that is named as a salt.

Experiments:
Details in all cases: 10 µM; exposure time 6 h
[1] = system: Danio rerio larvae (5 dpf); assay: difference in excitability vs DMSO (percentage points); higher = more excitable than DMSO
Method in brief: (§1)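 Wild-type 5 dpf zebrafish larvae in 96-well plates were given 100 µL egg water containing library compound at 10 µM final for 6 h. After 3 h of exposure, plates at 28.5 ℃ were photographed every 6 s during a 3-h programme of moving lines and 100 ms, 400Hz tones. Z-LaP Tracker (a DeepLabCut model) quantified each behaviour, averaged over 48 larvae per compound. Values are the compound mean minus the DMSO-vehicle control, in percentage points.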

[2] = system: Danio rerio larvae (5 dpf); assay: difference in startle response vs DMSO (percentage points); higher = stronger startle than DMSO
Method in brief: as §1

[3] = system: Danio rerio larvae (5 dpf); assay: difference in activity during first hour vs DMSO (percentage points); higher = more activity than DMSO
Method in brief: as §1

[4] = system: Danio rerio larvae (5 dpf); assay: difference in habituation to acoustic stimuli vs DMSO (percentage points); higher = more habituation than DMSO
Method in brief: as §1

[5] = system: Danio rerio larvae (5 dpf); assay: difference in combined optomotor response to red, green and blue moving lines vs DMSO (percentage points); higher = stronger optomotor response than DMSO
Method in brief: as §1

Structure (SMILES) | difference in excitability [1] | difference in startle response [2] | difference in activity during first hour [3] | difference in habituation to acoustic stimuli [4] | difference [5]
N[C@@H](Cc1ccc(N(CCCl)CCCl)cc1)C(=O)O [Melphalan] | 10.9 | 1.5 | -4.46 | -1.58 | 7.41
CC[C@@H](C(N)=O)N1CCCC1=O [Levetiracetam] | 1.51 | 0.691 | 2.97 | 4.14 | 4.89
C[N@+]1(CC2CC2)CC[C@]23c4c5ccc(O)c4O[C@H]2C(=O)CC[C@@]3(O)[C@H]1C5 [Methylnaltrexone (bromide)] | 3.91 | -0.955 | 8.76 | 7.78 | -7.48
NCC1(CC(=O)O)CCCCC1 [Gabapentin] | -1.43 | 8.77 | 13.9 | 2.43 | 6.89
O=C(O[C@H]1C[C@H]2CC[C@@H](C1)[N+]21CCCC1)C(O)(c1ccccc1)c1ccccc1 [Trospium (chloride)] | -11.2 | -0.27 | 1.73 | -0.832 | -4.92
N[C@@H]1C[C@H]1c1ccccc1 [Tranylcypromine (hydrochloride)] | -4.31 | -7.1 | -15.2 | -1.86 | 1.86
CCOC(=O)c1cncn1[C@H](C)c1ccccc1 [Etomidate] | -7.08 | 15.9 | -22.2 | -6.98 | -19.2
Cc1cccc([C@H](C)c2c[nH]cn2)c1C [Dexmedetomidine (hydrochloride)] | 3.34 | 6.43 | -24.1 | -7.14 | -16.9
C=CCN1CC[C@]23c4c5ccc(O)c4O[C@H]2C(=O)CC[C@@]3(O)[C@H]1C5 [Naloxone (hydrochloride)] | 12.1 | -4.15 | 1.81 | 1.98 | 9.16
O=C(O[C@H]1C[N+]2(CCCOc3ccccc3)CCC1CC2)C(O)(c1cccs1)c1cccs1 [Aclidinium (bromide)] | -0.582 | -8.56 | -5.04 | -1.38 | -3.58
C[C@H](N)[C@H](O)c1ccc(O)c(O)c1 [Levonordefrin] | 2.43 | -2.28 | 3.36 | -5.57 | -0.226
O=P1(N(CCCl)CCCl)NCCCO1 (stereo not given) [Cyclophosphamide (hydrate)] | -1.55 | -0.479 | 2.35 | -0.439 | 2.91
O=c1[nH]c2ccccc2n1C1CCN(CCCC(c2ccc(F)cc2)c2ccc(F)cc2)CC1 [Pimozide] | -5.57 | 7.75 | -5.44 | -11 | -13.5
COc1cc2c(cc1OC)C1CC(=O)C(CC(C)C)CN1CC2 (stereo not given) [Tetrabenazine] | 25.1 | 3.39 | 9.5 | -2.68 | -3.98
C[C@]12CC[C@H](O)CC1=CC[C@@H]1[C@@H]2CC[C@]2(C)C(=O)CC[C@@H]12 [Dehydroepiandrosterone] | 19 | -2.18 | -15.8 | 1.51 | 6.05
CN(C)C(=O)Oc1cccc([N+](C)(C)C)c1 [Neostigmine (methyl sulfate)] | -10.3 | 0.754 | 11.2 | 5.23 | 17
CN1[C@@H]2C[C@@H](OC(=O)[C@H](CO)c3ccccc3)C[C@H]1[C@@H]1O[C@@H]12 [Scopolamine (hydrobromide)] | 4.44 | 2.53 | -2.69 | -4.87 | 2.89
CC(C)N(CCC(C(N)=O)(c1ccccc1)c1ccccn1)C(C)C (stereo not given) [Disopyramide] | 5.49 | -1.52 | 13.6 | 4.14 | 9.12
CN1[C@@H]2CC[C@H]1C[C@@H](OC(=O)C(CO)c1ccccc1)C2 (stereo not given in full) [Atropine] | -7.7 | -5.16 | -10.3 | -0.323 | -1.56
N.N.[Cl][Pt][Cl] [Cisplatin] | -2.35 | -10 | -16.8 | -5.63 | -0.233
O=C1CC[C@@]2(O)[C@H]3Cc4ccc(O)c5c4[C@@]2(CCN3CC2CC2)[C@H]1O5 [Naltrexone (hydrochloride)] | 12.7 | 5.18 | 13.3 | 2.13 | 7.87
CN(C)C(=O)Oc1ccc[n+](C)c1 [Pyridostigmine (bromide)] | -1.66 | -2.73 | -1.82 | 4.7 | 2.09
C=CCN1C[C@H](C(=O)N(CCCN(C)C)C(=O)NCC)C[C@@H]2c3cccc4[nH]cc(c34)C[C@H]21 [Cabergoline] | 13.2 | -8.8 | -4.41 | 5.57 | -3.78
CCOC(=O)CC(SP(=S)(OC)OC)C(=O)OCC (stereo not given) [Malathion] | 21.4 | 5.73 | -5.37 | 1.62 | 14.9
C=CCN1CC[C@]23c4c5ccc(O)c4O[C@H]2[C@@H](OCCOCCOCCOCCOCCOCCOCCOC)CC[C@@]3(O)[C@H]1C5 [Naloxegol (oxalate)] | 3.05 | 1.93 | 7.65 | 5.19 | -4.82
